According to PubChem BioAssay AID1159580 (chemical genetic matrix, 2015):
Out of some 5,500 compounds screened, about 2,000 (36%) were called active. Another 18% or so got no clear call; they are omitted. The list shows a part of the results. A number with no mark means an inactive call. Rule as the data show it: active = normalized growth mostly below about 0.91 (no sharp cut-off); inconclusive = no clear call, values can overlap the other calls; inactive = mostly above about 0.92.

Test: chemical genetic growth profiling, strain panel (AID 1159580);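 also: tested at 20 µM; growth read once vehicle control cultures reached saturation at 30 °C; 1 = growth at the plate median or of vehicle wells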
Settings: growth OD

Molecule `NC(C(=O)O)C(O)C(=O)O` (stereo not drawn) has a normalized growth (S. cerevisiae deletion strains, locus YJR066W, strain TOR1, stronger effect = lower value) of 0.994, a normalized growth (S. cerevisiae deletion strains, locus YJR075W, strain HOC1, stronger effect = lower value) of 1.01 and a normalized growth (S. cerevisiae deletion strains, locus YKL009W, strain mrt4, stronger effect = lower value) of 1.02. For the same molecule, the normalized growth (S. cerevisiae deletion strains, locus YKL068W, stronger effect = lower value) was 1.01, the normalized growth (S. cerevisiae deletion strains, locus YKL085W, strain MDH1 (second series), stronger effect = lower value) was 0.999 and the normalized growth (S. cerevisiae deletion strains, locus YKL085W, strain MDH1, stronger effect = lower value) was 0.999. It also gave a normalized growth (S. cerevisiae deletion strains, locus YKL160W, strain elf1, stronger effect = lower value) of 0.974, a normalized growth (S. cerevisiae deletion strains, locus YKR001C, strain vps1, stronger effect = lower value) of 1.02 and a normalized growth (S. cerevisiae deletion strains, locus YKR026C, strain gcn3, stronger effect = lower value) of 0.997. For the same molecule, the normalized growth (S. cerevisiae deletion strains, locus YKR091W, strain srl3, stronger effect = lower value) was 0.984, the normalized growth (S. cerevisiae deletion strains, locus YLL001W, strain dnm1, stronger effect = lower value) was 0.987 and the normalized growth (S. cerevisiae deletion strains, locus YLL026W, stronger effect = lower value) was 0.996. The normalized growth (S. cerevisiae deletion strains, locus YLL041C, strain sdh2, stronger effect = lower value) was 0.978, the normalized growth (S. cerevisiae deletion strains, locus YLR027C, strain aat2, stronger effect = lower value) was 0.998 and the normalized growth (S. cerevisiae deletion strains, locus YLR039C, strain RIC1, stronger effect = lower value) was 1.02. For the same molecule, the normalized growth (S. cerevisiae deletion strains, locus YLR058C, strain SHM2, stronger effect = lower value) was 1.01, the normalized growth (S. cerevisiae deletion strains, locus YLR102C, strain apc9, stronger effect = lower value) was 1.04 and the normalized growth (S. cerevisiae deletion strains, locus YLR113W, strain HOG1, stronger effect = lower value) was 1.07. For the same molecule, the normalized growth (S. cerevisiae deletion strains, locus YLR221C, strain rsa3, stronger effect = lower value) was 1.05, the normalized growth (S. cerevisiae deletion strains, locus YLR258W, strain gsy2, stronger effect = lower value) was 0.995 and the normalized growth (S. cerevisiae deletion strains, locus YLR262C, strain YPT6 (second series), stronger effect = lower value) was 0.973. It also gave a normalized growth (S. cerevisiae deletion strains, locus YLR262C, strain YPT6, stronger effect = lower value) of 1.02, a normalized growth (S. cerevisiae deletion strains, locus YLR268W, strain sec22, stronger effect = lower value) of 1.07 and a normalized growth (S. cerevisiae deletion strains, locus YLR320W, strain mms22, stronger effect = lower value) of 1.04. It also gave a normalized growth (S. cerevisiae deletion strains, locus YLR330W, strain CHS5, stronger effect = lower value) of 1.01, a normalized growth (S. cerevisiae deletion strains, locus YLR342W, strain FKS1 (second series), stronger effect = lower value) of 1 and a normalized growth (S. cerevisiae deletion strains, locus YLR342W, strain FKS1, stronger effect = lower value) of 0.999. It also gave a normalized growth (S. cerevisiae deletion strains, locus YLR357W, strain rsc2, stronger effect = lower value) of 0.982, a normalized growth (S. cerevisiae deletion strains, locus YLR370C, strain arc18, stronger effect = lower value) of 0.988 and a normalized growth (S. cerevisiae deletion strains, locus YLR371W, strain rom2, stronger effect = lower value) of 1.02. It also gave a normalized growth (S. cerevisiae deletion strains, locus YLR384C, strain iki3, stronger effect = lower value) of 0.981, a normalized growth (S. cerevisiae deletion strains, locus YLR418C, strain cdc73, stronger effect = lower value) of 1.03 and a normalized growth (S. cerevisiae deletion strains, locus YML016C, strain PPZ1, stronger effect = lower value) of 1.01. For the same molecule, the normalized growth (S. cerevisiae deletion strains, locus YML032C, strain rad52, stronger effect = lower value) was 1.02, the normalized growth (S. cerevisiae deletion strains, locus YML120C, strain ndi1, stronger effect = lower value) was 0.96 and the normalized growth (S. cerevisiae deletion strains, locus YML124C, strain tub3, stronger effect = lower value) was 1.02. It also gave a normalized growth (S. cerevisiae deletion strains, locus YMR058W, strain fet3, stronger effect = lower value) of 0.99, a normalized growth (S. cerevisiae deletion strains, locus YMR078C, strain ctf18, stronger effect = lower value) of 1.04 and a normalized growth (S. cerevisiae deletion strains, locus YMR125W, strain sto1, stronger effect = lower value) of 0.95. For the same molecule, the normalized growth (S. cerevisiae deletion strains, locus YMR129W, stronger effect = lower value) was 1, the normalized growth (S. cerevisiae deletion strains, locus YMR205C, strain PFK2, stronger effect = lower value) was 0.966 and the normalized growth (S. cerevisiae deletion strains, locus YMR223W, strain ubp8, stronger effect = lower value) was 1.03. It also gave a normalized growth (S. cerevisiae deletion strains, locus YMR231W, strain pep5, stronger effect = lower value) of 0.993, a normalized growth (S. cerevisiae deletion strains, locus YMR307W, strain GAS1, stronger effect = lower value) of 1.08 and a normalized growth (S. cerevisiae deletion strains, locus YNL067W, strain RPL9B, stronger effect = lower value) of 1.01. It also gave a normalized growth (S. cerevisiae deletion strains, locus YNL071W, strain lat1, stronger effect = lower value) of 0.982, a normalized growth (S. cerevisiae deletion strains, locus YNL153C, strain GIM3, stronger effect = lower value) of 1.01 and a normalized growth (S. cerevisiae deletion strains, locus YNL183C, strain NPR1, stronger effect = lower value) of 0.982. It also gave a normalized growth (S. cerevisiae deletion strains, locus YNL209W, strain ssb2, stronger effect = lower value) of 0.982, a normalized growth (S. cerevisiae deletion strains, locus YNL233W, strain BNI4, stronger effect = lower value) of 1.01 and a normalized growth (S. cerevisiae deletion strains, locus YNL248C, strain rpa49, stronger effect = lower value) of 0.94. The normalized growth (S. cerevisiae deletion strains, locus YNL250W, strain rad50, stronger effect = lower value) was 1.05, the normalized growth (S. cerevisiae deletion strains, locus YNL271C, strain bni1, stronger effect = lower value) was 1.03 and the normalized growth (S. cerevisiae deletion strains, locus YNL298W, strain CLA4, stronger effect = lower value) was 1.05. The normalized growth (S. cerevisiae deletion strains, locus YNL307C, strain MCK1, stronger effect = lower value) was 1.03, the normalized growth (S. cerevisiae deletion strains, locus YNL322C, strain KRE1 (second series), stronger effect = lower value) was 0.98 and the normalized growth (S. cerevisiae deletion strains, locus YNR049C, strain mso1, stronger effect = lower value) was 0.981. The normalized growth (S. cerevisiae deletion strains, locus YNR052C, strain pop2, stronger effect = lower value) was 1.04, the normalized growth (S. cerevisiae deletion strains, locus YOL012C, strain htz1) was 1.88 [resistant] (active) and the normalized growth (S. cerevisiae deletion strains, locus YOL147C, strain pex11, stronger effect = lower value) was 1.02. The normalized growth (S. cerevisiae deletion strains, locus YOR001W, strain rrp6, stronger effect = lower value) was 1.01, the normalized growth (S. cerevisiae deletion strains, locus YOR061W, strain CKA2, stronger effect = lower value) was 1.01 and the normalized growth (S. cerevisiae deletion strains, locus YOR069W, strain VPS5, stronger effect = lower value) was 1. The normalized growth (S. cerevisiae deletion strains, locus YOR070C, strain gyp1, stronger effect = lower value) was 1.03, the normalized growth (S. cerevisiae deletion strains, locus YOR080W, strain dia2, stronger effect = lower value) was 0.996 and the normalized growth (S. cerevisiae deletion strains, locus YOR083W, strain WHI5, stronger effect = lower value) was 0.979. It also gave a normalized growth (S. cerevisiae deletion strains, locus YOR106W, strain vam3, stronger effect = lower value) of 0.956, a normalized growth (S. cerevisiae deletion strains, locus YOR136W, strain idh2, stronger effect = lower value) of 1.03 and a normalized growth (S. cerevisiae deletion strains, locus YOR144C, strain elg1, stronger effect = lower value) of 1.02. It also gave a normalized growth (S. cerevisiae deletion strains, locus YOR184W, strain ser1, stronger effect = lower value) of 1.03, a normalized growth (S. cerevisiae deletion strains, locus YOR231W, strain MKK1, stronger effect = lower value) of 1.09 and a normalized growth (S. cerevisiae deletion strains, locus YOR265W, strain rbl2, stronger effect = lower value) of 0.987. The normalized growth (S. cerevisiae deletion strains, locus YOR270C, strain vph1, stronger effect = lower value) was 1.01, the normalized growth (S. cerevisiae deletion strains, locus YOR290C, strain snf2, stronger effect = lower value) was 0.926 and the normalized growth (S. cerevisiae deletion strains, locus YOR316C, strain cot1, stronger effect = lower value) was 1.02. The normalized growth (S. cerevisiae deletion strains, locus YPL051W, strain arl3, stronger effect = lower value) was 1, the normalized growth (S. cerevisiae deletion strains, locus YPL055C, strain LGE1, stronger effect = lower value) was 1.03 and the normalized growth (S. cerevisiae deletion strains, locus YPL078C, strain atp4, stronger effect = lower value) was 0.949. It also gave a normalized growth (S. cerevisiae deletion strains, locus YPL106C, strain sse1, stronger effect = lower value) of 0.954, a normalized growth (S. cerevisiae deletion strains, locus YPL240C, strain hsp82, stronger effect = lower value) of 0.996 and a normalized growth (S. cerevisiae deletion strains, locus YPL241C, strain CIN2, stronger effect = lower value) of 1. It also gave a normalized growth (S. cerevisiae deletion strains, locus YPL256C, strain CLN2, stronger effect = lower value) of 1.03, a normalized growth (S. cerevisiae deletion strains, locus YPR119W, strain clb2, stronger effect = lower value) of 1.02 and a normalized growth (S. cerevisiae deletion strains, locus YPR141C, strain kar3, stronger effect = lower value) of 1.02. It also gave a normalized growth (S. cerevisiae deletion strains, locus YPR163C, strain tif3, stronger effect = lower value) of 1.03, a normalized growth (S. cerevisiae deletion strains, locus YPR167C, strain met16, stronger effect = lower value) of 1.02 and a normalized growth (S. cerevisiae deletion strains, strain wtn01, stronger effect = lower value) of 1.03. It also gave a normalized growth (S. cerevisiae strains, strain wild type, stronger effect = lower value) of 1.01.
